Assay outcomes: PubChem BioAssay, National Center for Advancing Translational Sciences (NCATS)
Pol eta inh: blocks human DNA polymerase eta activity. recombinant Pol eta, fluorescent DNA replication assay. Q9Y253. AID 588591. Potency, µM (titrated, usually from 114 µM), inactives show at the highest dose activity change, negative = inhibition, usual class: inhibitors. hit rate 1.2% among 390,000; also: % is scaled to controls: 0 for no effect and ±100 for the full control effect
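Fluorescent replication assay: 50 nM final substrate added after a 15 min room-temperature compound preincubation with 10 nM enzyme. Signal taken at 0 min and again at 10 min.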
WRN inhibitor: WRN helicase (human) inhibition | Q14191 | WRN helicase unwinding, fluorescent forked duplex, kinetic | Potency, µM (series often up to 114 µM), for inactives: at the top dose activity change, negative = inhibition, actives largely listed as inhibitors | hit rate 0.46% among 360,000 | AID 651768; also: % is scaled to controls: 0 for no effect and ±100 for the full control effect; nearly all actives have a fitted effect of over 55% in size
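Kinetic fluorescence helicase assay: unwinding of a quenched forked DNA duplex (100 nM final) with 2 mM ATP final raises red fluorescence (525/598 nm). Compounds sat 15 min at room temperature with 20 nM WRN beforehand.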
Pol kappa inh: DNA polymerase kappa (human) inhibition; purified Pol kappa, fluorescent DNA synthesis assay, 10 min; Potency, µM (top dose mostly 107 µM), inactives show at the highest dose activity, negative = inhibition, actives largely listed as inhibitors; hit rate 0.53% among 400,000; also: % is scaled to controls: 0 for no effect and ±100 for the full control effect
Target sequence (Q9UBT6 whole entry, looked up): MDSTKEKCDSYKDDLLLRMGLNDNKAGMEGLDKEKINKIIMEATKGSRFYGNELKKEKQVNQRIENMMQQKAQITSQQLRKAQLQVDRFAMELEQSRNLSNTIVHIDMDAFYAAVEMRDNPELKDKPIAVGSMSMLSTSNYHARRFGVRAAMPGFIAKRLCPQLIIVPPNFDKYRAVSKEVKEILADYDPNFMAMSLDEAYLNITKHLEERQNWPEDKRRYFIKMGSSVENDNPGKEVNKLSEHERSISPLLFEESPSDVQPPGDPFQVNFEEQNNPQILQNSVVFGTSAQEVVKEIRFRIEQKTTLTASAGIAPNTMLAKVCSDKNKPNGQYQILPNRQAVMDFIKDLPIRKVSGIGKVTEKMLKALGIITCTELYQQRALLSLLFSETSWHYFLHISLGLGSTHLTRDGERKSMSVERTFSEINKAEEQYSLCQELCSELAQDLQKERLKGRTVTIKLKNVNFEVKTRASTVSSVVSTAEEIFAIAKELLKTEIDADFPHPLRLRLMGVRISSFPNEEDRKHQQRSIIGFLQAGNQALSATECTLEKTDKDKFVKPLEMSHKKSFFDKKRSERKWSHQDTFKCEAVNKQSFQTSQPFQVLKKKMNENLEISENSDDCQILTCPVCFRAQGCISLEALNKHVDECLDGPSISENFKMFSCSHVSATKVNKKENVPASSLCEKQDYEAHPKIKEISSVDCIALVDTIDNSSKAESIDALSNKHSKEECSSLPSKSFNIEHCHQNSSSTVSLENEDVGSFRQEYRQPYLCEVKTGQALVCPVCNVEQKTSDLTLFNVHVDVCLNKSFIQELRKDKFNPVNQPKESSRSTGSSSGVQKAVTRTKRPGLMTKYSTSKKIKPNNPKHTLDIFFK
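Fluorescent qHTS in 1536-well format: enzyme (10 nM) and compound sat 15 min at room temperature before 50 nM substrate (final) was added. Signal taken at 0 and 10 min; no-enzyme buffer wells were negative controls.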
Pol beta inh: inhibitors of human DNA polymerase beta; Potency, µM (highest dose often 114 µM), without a hit: at the top dose activity change, negative = inhibition, hits mostly inhibitors; Pol beta primer extension/strand displacement, fluorescence kinetic; P06746; hit rate 1.3% among 340,000; AID 485314; also: % is scaled to controls: 0 for no effect and ±100 for the full control effect
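Pol beta (10 nM) and compounds were preincubated 15 min at room temperature, then 50 nM substrate (final) started primer extension/strand displacement. Reads were taken at 0 and 10 min; concentration-response data were fitted to a four-parameter Hill equation.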
POLI inh: blocks human DNA polymerase iota activity; Q9UNA4; Pol iota fluorescent replication assay, 10 min; Potency, µM (highest dose often 115 µM), inactives show at the highest dose activity, negative = inhibition, actives largely listed as inhibitors; hit rate 1% among 390,000; AID 588590
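Fluorescent replication assay read twice, at 0 min and 10 min after adding 50 nM (final) substrate. Enzyme (10 nM) and compounds were first incubated 15 min at room temperature; enzyme-free buffer wells were negative controls.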
FEN1 inh: blocks human flap endonuclease 1; hit rate 0.35% among 390,000; Recombinant FEN1 flap cleavage, fluorescence, 15 min; P39748; AID 588795; Potency, µM (titrated, usually from 114 µM), for the others: top-dose activity change, negative = inhibition, actives largely listed as inhibitors; also: % is scaled to controls: 0 for no effect and ±100 for the full control effect; nearly all actives have a fitted effect of over 65% in size
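Concentration–response screening of FEN1 (10 nM): 15 min compound preincubation at room temperature, reaction started with 50 nM substrate and read at 0 and 15 min. Corrected, normalized data were fitted by a four-parameter Hill equation.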
An asterisk follows results filed as active; ? = inconclusive; / = no result given; [ ] = remark or other dose. In the library only some 2.4% were active in any assay of this set; here they are far more common. Calls follow the shape of the dose curve; as a rule, active = well fitted curve in the direction sought with a large enough effect; inconclusive = small, poorly fitted or top-dose-only effect, or another doubt; inactive = no such curve, though single readings can be large; an effect the other way counts as inactive or inconclusive. Potency is read from the fitted curve at half-maximal effect.

SMILES	Pol eta inh	WRN inhibitor	Pol kappa inh	Pol beta inh	POLI inh	FEN1 inh
COc1ccc(-n2c(-c3ccc(Cl)cc3)c[n+]3c2CCc2ccccc2-3)cc1	-18%	6%	-4%	0%	33%	-6%
COc1cc(OC)cc(N2C(=O)CC(N3CCC(C(=O)N4CCCCC4)CC3)C2=O)c1 (configuration not stated)	?	-16%	-41%	20µM*	?	-1%
CCOC(=O)c1sc(=S)n(-c2ccc(OC)cc2)c1C	-18%	3%	-1%	1%	48%	-10%
Cc1ccc(S(=O)(=O)NN=Cc2c(O)ccc3ccccc23)cc1	-19%	0%	/	/	/	/
CCOC(=O)C(=Cc1ccc2c(c1)OCO2)c1ccccc1	-16%	-1%	-10%	/	?	?
c1ccc(Cn2c(SCc3nc4ccccc4s3)nnc2-c2ccco2)cc1	14µM*	35µM*	?	50µM*	22µM*	?
Nc1cc(N)cc(N)c1	/	/	?	/	1.6µM*	?
CCN(CC)C(=O)CSc1nc2ccccc2c(=O)n1-c1cccc(OC)c1	-4%	-5%	-5%	5%	11%	5%
CC(Cl)=CCn1c(NCCc2ccccc2)nc2c1c(=O)n(C)c(=O)n2C	/	1%	/	/	/	/
C=C1C=C(C)n2ncc(C(=O)Nc3ccccc3C(=O)OC)c2N1	/	/	-20%	/	9%	1%
C[C@@]12CCC(O)C[C@H]1CCc1ccccc12 (some centres not stated)	/	/	-11%[60.1 µM]	/	/	/
Cc1ccc(-c2nn3c(C)nnc3s2)cc1NC(=O)c1ccc(-c2ccc(Cl)cc2Cl)o1	?	?	?	4µM*	?	56µM*
O=C(/C=C/c1ccc(Cl)cc1)c1cccnc1	-9%	?	-1%	6%	?	-14%
Cc1ccc(-n2c(-c3ccc(Br)cc3)c[n+]3c2CCc2ccc4cccnc4c2-3)cc1	-9%	3%	-1%	50µM*	-3%[58.9 µM]	?
O=C(O)CN1C(=O)c2ccc(Oc3ccc4c(c3)C(=O)N(CC(=O)O)C4=O)cc2C1=O	32µM*	-2%[57.1 µM]	-37%	25%	-9%	-5%
O=C(O)COc1ccccc1/C=N/Nc1ccc(S(=O)(=O)Nc2ccc(Cl)cc2)cc1[N+](=O)[O-]	28µM*	?	?	?	?	?
CCOc1cc(S(=O)(=O)n2ccnc2C(C)C)ccc1Cl	-13%	/	-1%[60.1 µM]	-11%	-5%	12%
O=C(OC1CCOC1=O)c1ccc(Cl)c(S(=O)(=O)N2CCCCC2)c1 (configuration not stated)	-30%	-1%[57.1 µM]	-11%	?	-1%	0%
Cc1oc(-c2ccccc2Cl)nc1Cn1c(SCc2cccc(F)c2)nc2cccnc21	-19%	/	-8%	4%	11%	-9%
CC(C)(C=O)C1=CC(=O)c2ccccc2C1=O	?	50µM*	4%	0%	?	?
CCOC(=O)C(C(=O)OCC)c1cc(Br)c2noc3c2c1C(=O)c1ccccc1-3	8.9µM*	?	?	79µM*	?	?
O=C(Nc1ccccc1Cl)c1ccc2nccnc2c1	?	-2%[11.6 µM]	?	36%	?	-17%
CC(=O)NC(C)(c1ccccc1)c1nc(-c2cccc3cccnc23)cs1 (configuration not stated)	/	3%	/	/	/	/
CN(C)c1ccc(C2C=C(c3ccccc3)Nc3nnnn32)cc1 (configuration not stated)	5%	/	4%	0%	-3%	20%
CSc1ccc(/C=N/NC(=O)CN2CCN(Cc3ccccc3Cl)CC2)cc1	-10%	-2%	-6%	0.2µM*	8%	-11%
SMILES	Pol eta inh	WRN inhibitor	Pol kappa inh	Pol beta inh	POLI inh	FEN1 inh
Cc1ccnc(NC(=O)CCS(=O)(=O)c2ccccc2)c1	7%	-30%	-13%	22µM*	16%	-9%
CSc1nn(Cc2cccc(Cl)c2)c(N(C(C)=O)C(C)=O)c1S(=O)(=O)c1ccccc1	-21%	/	-14%	-6%	-12%	-12%
Cc1ccc(C(=O)Nc2ccc(-c3nc4ccccc4o3)cc2)cc1Cl	/	/	-5%	1%	18%	-4%
CCOc1ccc2nc(SCC(=O)NC(=O)NCc3ccco3)[nH]c2c1	?	-8%	-23%	50µM*	?	-4%
Cc1ccc(CNC(=O)CCc2nnc3ccc(N4CCC5(CC4)OCCO5)nn23)cc1	-13%	4%[11.6 µM]	79µM*	14%	?	-7%
CCCCC(=O)O[C@]1(C(=O)CO)CCC2C3CCC4=CC(=O)CCC4(C)C3C(O)CC21C (some centres not stated)	/	/	0%[19.4 µM]	/	/	/
Cn1c2ccccc2c(=O)c2cc(C#Cc3cccc(N)c3)ccc21	-13%	-5%	-18%	/	-11%	-2%
NC(=O)[C@@H]1CCCCNc2c(I)cc([N+](=O)[O-])cc2C(=O)N[C@@H](CCC(=O)O)C(=O)N[C@@H](CO)C(=O)N1	6.3µM*	?	50µM*	0%	18µM*	-3%
CN(C)[C@H]1C(=O)C(C(=O)NCN2CCCC2)=C(O)[C@]2(O)C(=O)C3=C(O)c4c(O)cccc4[C@](C)(O)[C@H]3C[C@H]12	/	/	3.8µM*	/	/	/
Cc1ccc(S(=O)(=O)Cc2ccc(C(=O)NCc3ccc4c(c3)OCO4)o2)cc1	-16%	-11%	?	5.6µM*	?	-18%
CN(C)c1ccc(C(=O)c2ccccc2C(=O)O)c(O)c1	-11%	11%	-7%	1%	15%	-3%
CCOC(=O)/C(C#N)=C/c1cccn1-c1ccc(Cl)cc1	-20%	-3%	2%	-7%	84%	8%
Cc1cc(C)c2c(c1)C1C=CCC1C(C(=O)O)N2 (configuration not stated)	/	/	28µM*	/	?	22µM*
